Laboratory results published in PubChem BioAssay.
Inconclusive results are not listed. Calls of active or inactive are those of the source.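 How the source made its calls, unless noted: active means GFP response, as percent of the DMSO control, above the screen-wide mean plus 3 SD, about 139; inconclusive means no response measured because the compound's own fluorescence interfered; inactive means the rest.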

Key:
[1] = yeast TOR pathway RPL19A-GFP modulators, primary screen, cell-based, S. cerevisiae, multiplex flow cytometry (AID 1862; in the data active means percent of DMSO control GFP below about 86%;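 further: lower values mimic rapamycin by blocking the RPL19A rise seen in DMSO cells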); details: S. cerevisiae RPL19A-GFP strain, flow cytometry fluorescence, 3 h; at 10 µM; stronger effect = lower value
[2] = modulators of MEP2-GFP levels in yeast, primary screen, S. cerevisiae, multiplex flow cytometry (AID 1867);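 further: median GFP channel fluorescence of barcode-gated MEP2-GFP cells measured by flow cytometry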; details: S. cerevisiae MEP2-GFP strain, 3 h, at 10 µM, stronger effect = higher value, 100% means same as DMSO wells
[3] = modulators of CIT2-GFP expression in yeast, primary screen, S. cerevisiae, GFP fusion, multiplex flow cytometry (AID 1870;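 active means percent response above a set limit, the screen-wide mean plus 3 SD, cut at about 130% in these data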;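 further: barcoded CIT2-GFP strain pooled with four other GFP strains with rapamycin as positive control; median GFP fluorescence per well over plate mean of DMSO wells so 100% = DMSO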); details: 3 h, at 10 µM, stronger effect = higher value
[4] = modulators of LAP4-GFP expression in yeast, primary screen, S. cerevisiae, multiplex flow cytometry (AID 1873;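 active means GFP signal, as percent of the solvent control, above the screen mean plus 3 SD, about 149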); details: 3 h, at 10 µM, stronger effect = higher value
[5] = modulators of AGP1-GFP expression in yeast TOR pathway, primary screen, cell-based, multiplex flow cytometry, S. cerevisiae (AID 1887;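 active means GFP signal above the screen-wide mean plus 3 SD, that is over about 124.5% of the solvent control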;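 further: AGP1-GFP fusion strain of S. cerevisiae within a five-strain barcoded multiplex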); details: 3 h, at 10 µM, stronger effect = higher value
[6] = inhibitors of CD8+ T cell-vesicle binding, pilot screen, LFA-1/ICAM-1 modulator project, MLPCN validation set, flow cytometry (AID 2523;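 active means response below a set limit, under 55% cells CD8-positive and vesicle-bound, and CD8 cells' 90th-percentile brightness under 279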;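 on vesicle binding response: mean PE anti-B7-1 fluorescence of CD8+ cells relative to row control; 100% = QL9-loaded vesicles with DMSO vehicle in the same plate row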); details: 2C mouse CD8+ T cells, at 7 µM, stronger effect = lower value; double positive events: measured here: CD8+/vesicle+ event percentage
[7] = target: Integrin beta-1 (Homo sapiens) + Integrin alpha-4 (Homo sapiens) (UniProt P13612+P05556); assay: inhibition of HUTS-21 binding to VLA-4, pilot screen, VLA-4 allosteric modulator project, U937 cells, HUTS-21 mAb, flow cytometry, validation set (AID 2674;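 active means inhibition above 50%, about 3 SD of the validation set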;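 further: antibody binding induced by the VLA-4 ligand LDV present at three times its Kd; 0% = LDV ligand with antibody and no compound and 100% = antibody without LDV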); details: HUTS-21 LIBS mAb binding, at 6.7 µM, stronger effect = higher value, binding induced by LDV ligand
[8] = superoxide lowering in aged yeast cells, pilot screen, validation compound set (AID 2706;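 active means superoxide response below 65% of plate, a cut near 3 SD across the whole screen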;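 further: yeast exposed to compound for one week at 30 degrees C before staining; 100% = mean of all compound wells on the same plate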); details: S. cerevisiae aging, superoxide DHE fluorescence; at 10 µM; stronger effect = lower value
[9] = target: Beta-adrenergic receptor kinase 1 (Homo sapiens) (UniProt P25098); assay: GRK2 binders displacing RNA aptamer, biochemical, validation, human GRK2, bead flow cytometry (AID 488806;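 active means aptamer binding inhibition above 30%, about 3 SD of noise from non-fluorescent compounds; inactive means inhibition at or below 30%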); details: bead-bound GRK2, FAM-aptamer displacement, at 10 µM, stronger effect = higher value
[10] = target: Beta-2 adrenergic receptor (Homo sapiens) (UniProt P07550); assay: beta2AR agonists driving receptor internalization, pilot screen, cell-based, FAP fluorogen, flow cytometry, validation set (AID 504459;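 active means percent response above 42, roughly 3 SD of non-fluorescent test compounds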;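 further: agonist-driven loss of surface beta2AR via internalization measured by FAP dye flow cytometry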); details: Am2.2-beta2AR cells, FAP surface receptor flow cytometry; at 10 µM; stronger effect = higher value
[11] = target: AP-2 complex subunit beta (Homo sapiens) (UniProt P63010); assay: inhibitors of arrestin peptide binding to AP2, pilot screen, biochemical, validation set, GST-AP2 beads, flow cytometry (AID 504541;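 active means inhibition above 54%, about 3 SD of non-fluorescent compounds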;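 further: AP2 carries R879A mutation and is captured from E. coli lysate; bead-bound FITC arrestin peptide fluorescence measuring arrestin peptide binding to AP2; 0% = DMSO wells and 100% = excess unlabeled arrestin peptide control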); details: FITC arrestin peptide, at 10 µM, stronger effect = higher value, AP2 beta2 appendage fragment, R879A mutant
[12] = yeast V-ATPase proton transport modulators, S. cerevisiae, pHLuorin, HTS validation (AID 504600; in the data active means response above about 15%;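 further: plate controls were DMSO for no effect and reference compound for full effect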); details: S. cerevisiae pHLuorin cytosolic pH, at 10 µM, stronger effect = higher value
[13] = tested on: anti-desmoglein-3 scFv antibody binding to human DSG3; assay: inhibitors of anti-DSG3 scFv binding to DSG3, pilot screen, biochemical, validation compound set, bead-based, flow cytometry (AID 588368;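 active means binding below the plate cutoff, the plate median minus 3 SD, with a reading above zero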;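 further: signal is the median channel fluorescence of bead-bound GFP antibody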); details: Protein G beads, DSG3-Fc, scFv-GFP binding, at 10 µM, stronger effect = lower value
[14] = inhibitors of fungal efflux pumps CDR1, CDR2, MDR1, pilot screen, validation compound set, multiplex, phenotypic (AID 588506;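 active means efflux inhibition above 0.42, the validation set average plus 4 SD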;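 further: Nile Red retained in cells so higher fluorescence means more efflux inhibition; 0 = negative control wells and 1 = enniatin B 25 µM full block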); details: S. cerevisiae pump-expressing triplex, Nile Red efflux flow cytometry; at 10 µM; stronger effect = higher value; the pumps come from Candida albicans
[15] = target: ATP-binding cassette sub-family B member 6 (Homo sapiens) (UniProt Q9NP58); assay: ABCB6 transporter inhibitors, pilot screen, K562-ABCB6 cells, flow cytometry, validation set (AID 588550;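 active means inhibition above the screen-wide mean plus 3 SD, about 51%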;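 further: 0% = DMSO wells and 100% = benzethonium chloride 70 µM positive control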); details: K562-ABCB6 porphyrin accumulation, 1 h, at 10 µM, stronger effect = higher value
[16] = promoters of myeloid differentiation in arrested cells, primary screen, cell-based, GFP/MAC1 double positive, flow cytometry, validation set (AID 588685;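 active means differentiation response of at least 50%, scaled between solvent and reference control, from cells with both markers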;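 further: compound exposure lasts four days before antibody staining and flow analysis; 0% = DMSO wells and 100% = 5 µM fulvestrant positive control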); details: ER-HoxA9 marrow cells, stronger effect = higher value, normalized: vehicle 0, fulvestrant 100

Sequence of Beta-adrenergic receptor kinase 1 (Homo sapiens) (P25098 whole entry, looked up): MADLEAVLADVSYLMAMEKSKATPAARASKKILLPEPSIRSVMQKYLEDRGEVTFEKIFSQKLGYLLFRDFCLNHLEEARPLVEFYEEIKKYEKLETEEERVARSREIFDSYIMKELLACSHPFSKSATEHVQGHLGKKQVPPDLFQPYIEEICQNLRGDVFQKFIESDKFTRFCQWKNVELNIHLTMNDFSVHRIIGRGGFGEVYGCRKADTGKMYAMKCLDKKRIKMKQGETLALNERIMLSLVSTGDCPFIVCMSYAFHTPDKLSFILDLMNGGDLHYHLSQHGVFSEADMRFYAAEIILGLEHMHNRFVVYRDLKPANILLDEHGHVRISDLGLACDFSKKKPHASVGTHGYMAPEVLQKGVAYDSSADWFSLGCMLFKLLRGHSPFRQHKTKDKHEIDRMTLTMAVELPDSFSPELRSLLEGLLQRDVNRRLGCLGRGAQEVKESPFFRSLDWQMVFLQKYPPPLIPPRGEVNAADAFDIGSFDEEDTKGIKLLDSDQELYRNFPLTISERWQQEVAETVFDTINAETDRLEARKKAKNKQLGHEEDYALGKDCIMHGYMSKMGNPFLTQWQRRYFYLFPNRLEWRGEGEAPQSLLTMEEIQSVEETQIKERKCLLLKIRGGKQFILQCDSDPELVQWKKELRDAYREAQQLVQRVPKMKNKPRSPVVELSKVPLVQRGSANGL
Sequence of AP-2 complex subunit beta (Homo sapiens) (P63010 whole entry, looked up, the tested form may be a part, one chain of several): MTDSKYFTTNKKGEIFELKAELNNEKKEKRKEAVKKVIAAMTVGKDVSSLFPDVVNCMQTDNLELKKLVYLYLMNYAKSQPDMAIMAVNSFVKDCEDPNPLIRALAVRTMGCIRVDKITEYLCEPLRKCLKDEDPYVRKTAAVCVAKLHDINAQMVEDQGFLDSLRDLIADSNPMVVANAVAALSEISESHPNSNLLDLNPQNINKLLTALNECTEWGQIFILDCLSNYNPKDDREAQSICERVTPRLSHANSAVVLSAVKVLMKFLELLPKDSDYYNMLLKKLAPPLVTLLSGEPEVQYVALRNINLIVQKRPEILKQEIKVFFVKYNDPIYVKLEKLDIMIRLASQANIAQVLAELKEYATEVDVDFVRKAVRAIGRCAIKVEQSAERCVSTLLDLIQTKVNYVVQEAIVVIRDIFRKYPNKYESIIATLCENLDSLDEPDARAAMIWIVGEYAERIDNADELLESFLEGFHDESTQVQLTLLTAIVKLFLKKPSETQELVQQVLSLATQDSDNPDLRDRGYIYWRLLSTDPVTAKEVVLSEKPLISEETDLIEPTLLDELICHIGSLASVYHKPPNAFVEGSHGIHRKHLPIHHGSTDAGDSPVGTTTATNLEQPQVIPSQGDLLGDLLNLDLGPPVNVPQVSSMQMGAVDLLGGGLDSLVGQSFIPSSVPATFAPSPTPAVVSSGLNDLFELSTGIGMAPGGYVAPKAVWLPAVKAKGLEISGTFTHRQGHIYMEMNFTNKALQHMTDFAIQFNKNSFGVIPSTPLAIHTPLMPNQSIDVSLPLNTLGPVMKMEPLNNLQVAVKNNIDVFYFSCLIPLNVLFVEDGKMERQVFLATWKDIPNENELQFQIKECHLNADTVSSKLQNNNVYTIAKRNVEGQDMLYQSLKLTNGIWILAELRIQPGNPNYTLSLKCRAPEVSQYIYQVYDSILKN
Sequence of Beta-2 adrenergic receptor (Homo sapiens) (P07550 whole entry, looked up): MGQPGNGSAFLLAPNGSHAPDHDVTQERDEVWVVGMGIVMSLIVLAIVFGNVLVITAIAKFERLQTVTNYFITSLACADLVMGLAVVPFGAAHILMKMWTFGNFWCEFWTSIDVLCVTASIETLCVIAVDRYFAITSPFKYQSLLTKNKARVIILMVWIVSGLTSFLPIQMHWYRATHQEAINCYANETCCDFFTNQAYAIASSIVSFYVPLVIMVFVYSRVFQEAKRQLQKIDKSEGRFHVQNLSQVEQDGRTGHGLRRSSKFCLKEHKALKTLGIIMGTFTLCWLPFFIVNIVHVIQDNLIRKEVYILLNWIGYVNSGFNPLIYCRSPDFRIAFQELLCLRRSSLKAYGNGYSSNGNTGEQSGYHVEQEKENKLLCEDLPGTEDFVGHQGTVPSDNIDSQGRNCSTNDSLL
Sequence of ATP-binding cassette sub-family B member 6 (Homo sapiens) (Q9NP58 whole entry, looked up): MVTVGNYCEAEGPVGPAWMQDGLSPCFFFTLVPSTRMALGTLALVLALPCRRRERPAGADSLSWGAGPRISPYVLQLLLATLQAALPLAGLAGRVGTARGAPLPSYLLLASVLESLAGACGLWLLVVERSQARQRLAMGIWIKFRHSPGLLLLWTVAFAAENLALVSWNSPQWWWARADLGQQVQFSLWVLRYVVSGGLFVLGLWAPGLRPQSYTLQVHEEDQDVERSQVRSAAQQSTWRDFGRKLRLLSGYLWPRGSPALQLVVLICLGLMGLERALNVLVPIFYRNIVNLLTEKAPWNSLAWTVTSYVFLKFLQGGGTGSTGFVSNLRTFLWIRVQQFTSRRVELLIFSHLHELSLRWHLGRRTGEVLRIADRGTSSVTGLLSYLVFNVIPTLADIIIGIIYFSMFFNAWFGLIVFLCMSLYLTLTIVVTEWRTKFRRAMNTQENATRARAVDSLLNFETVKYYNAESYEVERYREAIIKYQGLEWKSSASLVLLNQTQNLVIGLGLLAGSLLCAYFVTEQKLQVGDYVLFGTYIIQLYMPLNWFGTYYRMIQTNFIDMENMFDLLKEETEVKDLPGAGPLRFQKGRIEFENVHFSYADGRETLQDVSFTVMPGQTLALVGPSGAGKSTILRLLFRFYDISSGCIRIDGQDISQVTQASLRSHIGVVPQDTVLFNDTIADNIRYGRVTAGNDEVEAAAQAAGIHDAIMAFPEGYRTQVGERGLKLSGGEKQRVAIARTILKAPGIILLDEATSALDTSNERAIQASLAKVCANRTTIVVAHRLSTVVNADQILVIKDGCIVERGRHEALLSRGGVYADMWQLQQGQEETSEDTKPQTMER
Sequence of Integrin beta-1 (Homo sapiens) + Integrin alpha-4 (Homo sapiens) (P05556 whole entry, looked up): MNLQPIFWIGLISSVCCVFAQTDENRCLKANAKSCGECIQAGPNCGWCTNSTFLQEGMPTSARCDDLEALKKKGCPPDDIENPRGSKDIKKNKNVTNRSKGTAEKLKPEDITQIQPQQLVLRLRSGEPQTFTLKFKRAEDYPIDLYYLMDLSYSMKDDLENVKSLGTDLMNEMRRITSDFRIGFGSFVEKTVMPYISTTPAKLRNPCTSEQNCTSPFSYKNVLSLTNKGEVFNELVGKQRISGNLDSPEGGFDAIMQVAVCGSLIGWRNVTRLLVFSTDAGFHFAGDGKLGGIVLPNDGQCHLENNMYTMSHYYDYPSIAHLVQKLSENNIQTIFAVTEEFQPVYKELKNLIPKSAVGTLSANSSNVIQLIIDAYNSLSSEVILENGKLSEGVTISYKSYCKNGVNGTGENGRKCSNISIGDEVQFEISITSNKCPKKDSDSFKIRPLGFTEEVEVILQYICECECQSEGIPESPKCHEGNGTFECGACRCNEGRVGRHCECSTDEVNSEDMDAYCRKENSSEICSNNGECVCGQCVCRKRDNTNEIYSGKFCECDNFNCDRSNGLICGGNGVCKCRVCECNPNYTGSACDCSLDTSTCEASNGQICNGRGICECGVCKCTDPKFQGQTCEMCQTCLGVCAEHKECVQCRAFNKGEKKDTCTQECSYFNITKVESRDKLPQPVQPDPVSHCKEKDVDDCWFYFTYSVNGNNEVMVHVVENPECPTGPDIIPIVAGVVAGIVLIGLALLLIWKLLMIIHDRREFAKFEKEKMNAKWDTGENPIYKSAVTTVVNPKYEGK
Sequence of Integrin beta-1 (Homo sapiens) + Integrin alpha-4 (Homo sapiens) (P13612 whole entry, looked up): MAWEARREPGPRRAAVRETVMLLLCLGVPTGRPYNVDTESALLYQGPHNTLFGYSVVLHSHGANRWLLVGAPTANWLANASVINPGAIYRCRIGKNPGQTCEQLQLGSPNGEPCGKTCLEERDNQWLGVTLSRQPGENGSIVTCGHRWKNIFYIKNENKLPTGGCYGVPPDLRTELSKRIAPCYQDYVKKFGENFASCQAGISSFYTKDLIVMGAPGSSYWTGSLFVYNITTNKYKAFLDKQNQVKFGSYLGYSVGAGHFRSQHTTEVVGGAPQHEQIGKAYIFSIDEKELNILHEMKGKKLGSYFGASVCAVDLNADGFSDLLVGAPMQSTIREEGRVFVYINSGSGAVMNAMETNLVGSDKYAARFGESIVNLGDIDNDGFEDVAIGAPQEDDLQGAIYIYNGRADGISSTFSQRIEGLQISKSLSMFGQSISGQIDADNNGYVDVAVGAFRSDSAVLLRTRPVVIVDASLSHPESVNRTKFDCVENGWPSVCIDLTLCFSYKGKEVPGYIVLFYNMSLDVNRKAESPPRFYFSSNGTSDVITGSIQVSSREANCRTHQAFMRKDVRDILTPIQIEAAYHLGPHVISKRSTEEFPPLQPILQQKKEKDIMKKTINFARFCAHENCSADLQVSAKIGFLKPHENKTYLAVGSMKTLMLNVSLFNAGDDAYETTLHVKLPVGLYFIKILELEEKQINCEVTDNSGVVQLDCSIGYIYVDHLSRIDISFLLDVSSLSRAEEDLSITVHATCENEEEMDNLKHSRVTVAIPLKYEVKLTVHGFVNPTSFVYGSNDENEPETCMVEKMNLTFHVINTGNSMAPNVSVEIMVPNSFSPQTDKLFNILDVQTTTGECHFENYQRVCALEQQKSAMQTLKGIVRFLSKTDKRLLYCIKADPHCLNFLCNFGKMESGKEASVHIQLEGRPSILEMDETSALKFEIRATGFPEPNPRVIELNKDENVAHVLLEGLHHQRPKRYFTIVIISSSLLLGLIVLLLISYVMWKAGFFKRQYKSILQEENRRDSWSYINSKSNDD

| Compound | percent of DMSO control GFP [1] | GFP response vs DMSO [2] | percent response of DMSO control [3] | GFP response vs DMSO [4] | GFP response, % of DMSO [5] | double positive events [6] | vesicle binding response [6] | inhibition [7] | superoxide response (% of plate) [8] | aptamer binding inhibition [9] | response [10] | inhibition [11] | response [12] | binding (% of control) [13] | efflux inhibition (fraction of control) [14] | inhibition [15] | differentiation response [16] |
| --- | --- | --- | --- | --- | --- | --- | --- | --- | --- | --- | --- | --- | --- | --- | --- | --- | --- |
| COc1cccc2c(O)cc(=O)n(C)c12 | 96.9% (inactive) | 111% (inactive) | 96.7% (inactive) | 116% (inactive) | 100% (inactive) | 61.5% | 169% (inactive) | 3.67% (inactive) | 98.4% (inactive) | -1% (inactive) | 5.82% (inactive) | 25% (inactive) | -5.16% (inactive) | 101% (inactive) | -0.17 (inactive) | 4% (inactive) | -21.6% (inactive) |
| COc1cc2c(cc1OC)-c1nnc(C)n1C(C)(C)C2 | 100% (inactive) | 94.1% (inactive) | 107% (inactive) | 102% (inactive) | 100% (inactive) | 59.4% | 211% (inactive) | -1.79% (inactive) | 94.7% (inactive) | 2% (inactive) | 3.64% (inactive) | -4.56% (inactive) | 7.5% (inactive) | 100% (inactive) | -0.21 (inactive) | 4% (inactive) | -28% (inactive) |
| O=C(Cc1cccc2ccccc12)N1CC[C@@]2(O)CCCC[C@H]2C1 | 92% (inactive) | 138% (inactive) | 104% (inactive) | 85.3% (inactive) | 85% (inactive) | 62% | 252% (inactive) | 10.3% (inactive) | 110% (inactive) | 11% (inactive) | 0.11% (inactive) | -11.6% (inactive) | 2.02% (inactive) | 105% (inactive) | -0.24 (inactive) | 10% (inactive) | -2.46% (inactive) |
| O=C(N1CCCCC1)C1(c2ccccc2)CCOCC1 | 99.3% (inactive) | 103% (inactive) | 92% (inactive) | 129% (inactive) | 103% (inactive) | 57.5% | 213% (inactive) | -3.16% (inactive) | 92.5% (inactive) | 1% (inactive) | -7.86% (inactive) | 7.05% (inactive) | 0.45% (inactive) | 104% (inactive) | -0.17 (inactive) | 5% (inactive) | -24.8% (inactive) |
| NNC(=O)c1ccncc1 | 102% (inactive) | 113% (inactive) | 93.9% (inactive) | 117% (inactive) | 105% (inactive) | 61.7% | 175% (inactive) | -14.1% (inactive) | 90.8% (inactive) | 4% (inactive) | -10.5% (inactive) | -2.19% (inactive) | 2.56% (inactive) | 98.4% (inactive) | -0.1 (inactive) | 1% (inactive) | -2.4% (inactive) |
| Fc1ccccc1CNCCC(Cc1ccccc1)c1ccc2c(c1)OCO2 (stereo not given) | 98.8% (inactive) | 107% (inactive) | 96% (inactive) | 90.2% (inactive) | 94.9% (inactive) | 63.8% | 99.6% (inactive) | 8.28% (inactive) | 104% (inactive) | -1% (inactive) | 14% (inactive) | 11.7% (inactive) | 1.06% (inactive) | 105% (inactive) | -0.22 (inactive) | 4% (inactive) | -5.68% (inactive) |
| CCc1ccc2oc(=O)cc(CN3CCC(C)CC3)c2c1 | 95% (inactive) | 104% (inactive) | 95.8% (inactive) | 123% (inactive) | 95.8% (inactive) | 53.7% | 178% (inactive) | -18.2% (inactive) | 98.9% (inactive) | 0% (inactive) | 13.8% (inactive) | -0.51% (inactive) | 85.2% (active) | 103% (inactive) | -0.06 (inactive) | -5% (inactive) | -12% (inactive) |
| O=c1ccc2c(o1)/C(=C/C=C(Cl)Cl)CCC2 | 101% (inactive) | 101% (inactive) | 90.1% (inactive) | 110% (inactive) | 84% (inactive) | 56.9% | 236% (inactive) | -7.25% (inactive) | 101% (inactive) | 2% (inactive) | 62.6% (active) | 60.4% (active) | -6.24% (inactive) | 101% (inactive) | -0.06 (inactive) | 6% (inactive) | -10.4% (inactive) |
| NS(=O)(=O)c1cc2c(cc1Cl)NCNS2(=O)=O | 99.7% (inactive) | 102% (inactive) | 95.7% (inactive) | 132% (inactive) | 123% (inactive) | 62.4% | 245% (inactive) | -4.52% (inactive) | 89.4% (inactive) | -2% (inactive) | -19.4% (inactive) | -24.8% (inactive) | 0.56% (inactive) | 105% (inactive) | 0 (inactive) | 2% (inactive) | -11.9% (inactive) |
| O=C(NCCc1ccccc1)C1CCN(C2CCN(Cc3ccco3)CC2)CC1 | 98.6% (inactive) | 105% (inactive) | 101% (inactive) | 118% (inactive) | 120% (inactive) | 58.9% | 159% (inactive) | -9.63% (inactive) | 92.6% (inactive) | -13% (inactive) | -41.8% (inactive) | -2.11% (inactive) | -0.87% (inactive) | 126% (inactive) | -0.04 (inactive) | 6% (inactive) | -5.97% (inactive) |
